HPGD block = blocks human HPGD enzyme activity; purified HPGD, NADH fluorescence kinetic, PGE2 substrate; Potency, µM, for the others: at the top dose activity change, negative = inhibition, usual class: inhibitors; 150,000 compounds, 4.3% hits; note: potency is the fitted concentration of half-maximal effect
Target sequence (P15428 whole entry, looked up): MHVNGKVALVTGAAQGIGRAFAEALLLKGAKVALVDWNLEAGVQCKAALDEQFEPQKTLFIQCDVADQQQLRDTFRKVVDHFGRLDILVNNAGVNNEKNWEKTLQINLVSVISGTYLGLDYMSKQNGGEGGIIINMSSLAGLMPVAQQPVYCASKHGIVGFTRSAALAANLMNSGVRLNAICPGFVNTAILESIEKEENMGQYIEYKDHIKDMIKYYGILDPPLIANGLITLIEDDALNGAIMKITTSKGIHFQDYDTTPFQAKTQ
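20 nM HPGD preincubated 15 min at room temperature with compound in 50 mM Tris-HCl pH 8, 0.01% Tween 20. Started with 1 mM NAD+ and 30 uM prostaglandin E2; NADH fluorescence (360/450 nm) read 5 times over 30-s intervals, last minus first.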
IMPase cell inh = cell-permeable inhibitors of inositol monophosphatase (IMPase). AID 901. P97697. 120,000 tested, under 10 active. CHO-M1 cells, IP1 accumulation, HTRF TR-FRET ratio. inhibition (IP1 accumulation), % at 46.1 µM; active = well fitted curve in the direction sought with a large enough effect in the signal ratio, not every such curve was filed as active; inconclusive = small, poorly fitted or top-dose-only effect, or a change in a side signal; inactive = no such curve, though single readings can be large or run the other way; the % refers to the signal ratio;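 note: cells stimulated with carbachol in lithium chloride buffer; plate controls were DMSO basal wells for no effect and reference inhibitor wells for full effect; higher means more IMPase inhibition seen as more IP1 and lower FRET ratio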
Target sequence (P97697 whole entry, looked up): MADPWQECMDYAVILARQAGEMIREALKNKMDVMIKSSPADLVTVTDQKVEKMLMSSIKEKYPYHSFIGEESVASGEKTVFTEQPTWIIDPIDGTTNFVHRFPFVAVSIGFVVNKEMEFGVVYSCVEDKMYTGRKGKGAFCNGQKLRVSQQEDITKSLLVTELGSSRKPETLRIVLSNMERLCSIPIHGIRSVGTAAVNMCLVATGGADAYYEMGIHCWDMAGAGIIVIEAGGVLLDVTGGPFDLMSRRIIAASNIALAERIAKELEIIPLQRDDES
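Cellular IMPase inhibition is scored as a rise in cytosolic IP1, detected by competitive TR-FRET between d2-labelled IP1 and a europium anti-IP1 antibody. M1-expressing CHO cells were stimulated with carbachol for 30 min at 37C, with lithium (50 mM LiCl) present in the buffer.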
PNC assembly inh = inhibitors of perinucleolar compartment assembly | PC3M PTB-GFP, PNC prevalence imaging, 16 h; active compounds read low | activity change (PNC), negative = inhibition, % at 10 µM | 140,000 compounds, 3.1% hits | AID 2417;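 active = readout at or below -70, meaning at least 70% loss of cells showing the perinucleolar compartment, a nuclear body marking cancer cells; inconclusive = readout between -30 and a set limit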;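 note: plate controls were DMSO wells for no effect and camptothecin positive control wells for full effect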
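Compounds are pinned in duplicate onto adhered PC3M cells stably expressing GFP-tagged PTB and incubated 16 h at 37 C. Cells are then fixed, nuclei stained with Hoechst, and PNC-positive cells counted.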
IMPase Li inh = membrane-permeable IMPase blocker, potentiated with lithium | CHO-M1 cells, IP1 TR-FRET (IP-One), carbachol + lithium | Potency, µM (highest dose often 59.4 µM), for the others: top-dose activity, negative = IMPase inhibition, most hits filed as inhibitors | 210,000 compounds, 0.35% hits; active = well fitted curve in the direction sought with a large enough effect; inconclusive = small, poorly fitted or top-dose-only effect, or another doubt; inactive = no such curve, though single readings can be large; an effect the other way counts as inactive or inconclusive;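 note: IP1 builds up when IMPase is blocked and the TR-FRET signal falls; potency is the fitted concentration of half-maximal effect; plate controls were basal vehicle for no effect and high inhibitor control for full effect; nearly all actives have a fitted effect of over 50% in size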
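CHO-M1, 2000 cells/well, 16–30 h culture; cpd + low Li+, 30 min 37C; lysis with d2-IP1/Eu-anti-IP1 Ab, 10 min RT; TR-FRET 665/620 ratio and 620 channel; AC50 via Hill.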
ALDH1A1 block = blocks purified human ALDH1A1 activity | P00352 | Purified ALDH1A1, NADH fluorescence, propionaldehyde substrate | Potency, µM (highest dose often 75.3 µM), for inactives: at the highest dose activity, negative = inhibition, most hits filed as inhibitors | 220,000 compounds, 7.3% hits;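 note: potency is the fitted concentration of half-maximal effect; plate controls were no enzyme wells and a reference inhibitor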
ALOX12 inhib = blocks human 12-lipoxygenase activity. purified 12-hLO, xylenol orange hydroperoxide absorbance. Potency, µM (series often up to 57.1 µM), for inactives: top-dose activity change, negative = inhibition, actives largely listed as inhibitors. 150,000 compounds, 0.12% hits. AID 1452; active = well fitted curve in the direction sought with a large enough effect; inconclusive = small, poorly fitted or top-dose-only effect, or another doubt; inactive = no such curve, though single readings can be large; an effect the other way counts as inactive or inconclusive; note: potency is the fitted concentration of half-maximal effect; nearly all actives have a fitted effect of over 55% in size
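Xylenol orange chromogenic assay: hydroperoxide from 12hLO oxidises Fe(II), giving red-shifted Fe(III)-XO absorbance. Conditions: 150 nM enzyme, 40 uM arachidonic acid, 25 mM Hepes pH 7.0, 0.01% Triton X-100, 30 min, room temperature.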
Numbers without * were called inactive; ? = inconclusive; / = not tested or not shown; [ ] = another dose, or the depositor's remark. Compounds with a hit are over-represented: about 11% of the library has one in this group of screens. Unless noted, calls come from the whole dose curve; as a rule, active = well fitted inhibition curve with a large enough effect (not every such curve was filed as active); inconclusive = small, poorly fitted or top-dose-only effect, or another doubt; inactive = no such curve, though single readings can be large or run the other way. Unless noted, % is set by controls: 0 for no effect and ±100 for the full control effect.

SMILES | HPGD block | IMPase cell inh | PNC assembly inh | IMPase Li inh | ALDH1A1 block | ALOX12 inhib
O=C(CCCCCNC(=S)Nc1ccccc1)C[N+](=O)[O-] | / | / | / | 0% | 3.5µM* | /
Cc1csc(NC(=O)CCc2ccc(S(=O)(=O)N3CCOCC3)cc2)n1 | -21% | 3 | 3 | 18%[38.3 µM] | ? | 5%
COc1ccc(C2Sc3ccccc3N(CCN(C)C)C(=O)[C@@H]2OC(C)=O)cc1 (stereo not given in full) | / | / | / | 3% | ? | /
CC(C)c1cc(C(=O)Nc2cc(Cl)ccc2O)no1 | 5.6µM* | ? | -5 | 12%[38.3 µM] | 3% | -8%
O=S(=O)(NC1CCCCC1Oc1ccccc1)c1ccc(Cl)cc1 (stereo not given) | -2% | / | ? | 2% | ? | 4%
Cc1c(C(=O)OCCOc2ccccc2)[nH]c2c1C(=O)CCC2 | -18% | 2 | -14 | 27%[38.3 µM] | -15% | 5%
COc1ccc(C(=O)Nc2ccccc2N2CCOCC2)cc1[N+](=O)[O-] | -10% | / | -9 | 0% | ? | 17%
O=C(OC1CCOC1=O)c1cc(-c2ccc(Br)cc2)nc2ccccc12 (stereo not given) | -59% | -14 | -119* | -16% | ? | -1%
Cc1cccc(OCCn2c(=S)[nH]c3ccccc32)c1 | 2µM* | -5 | ? | 16% | 1.3µM* | 28µM*
N#CC1=C(N)NC(SCC(=O)c2ccccc2)=C(C#N)C12CCCC2 | ? | / | 54 | 5% | 13µM* | -14%
COCC(=O)N1CCC2(CCCN(c3ccccn3)C2)CC1 | ? | / | / | -6% | ? | 4%
Cc1cc(NC(=O)CCSc2nc(-c3ccco3)cc(C(F)(F)F)n2)no1 | -6% | 0 | 13 | 52%[38.3 µM] | -2% | 0%
Cc1c(C(=O)N2CCCC2)sc(NC(=O)c2cccs2)c1C#N | -25% | 1 | -22 | 17%[38.3 µM] | 13% | -2%
O=C(Nc1ccccc1Cl)c1ccccc1 | / | / | / | -4% | 4% | /
O=C1OC2C[C@H]1[C@@H]1C(=O)N(Cc3ccccc3)CCC1C2I (stereo not given in full) | -11% | / | / | -9% | -21% | -5%[0.00818 µM]
COC(=O)CSc1nnc(C2COc3ccccc3O2)n1-c1ccccc1 (stereo not given) | 6% | 1 | 19 | 21%[38.3 µM] | -8% | -7%
CN1CCN(C(=O)c2ccc(C3SCC(=O)N3Cc3ccco3)cc2)CC1 (stereo not given) | 13µM* | ? | ? | 7%[38.3 µM] | ? | 3%
Cc1cc(C(F)F)n2nc(C(=O)Nc3c(C)cccc3C)nc2n1 | / | 2 | / | / | / | /
Cc1cc(-c2n[nH]c(=S)n2/N=C/c2cccc([N+](=O)[O-])c2)n[nH]1 | ? | / | 5 | -2% | ? | 1%
Cc1ccc(N=C2NC(=O)CC(C(=O)Nc3cc(C(F)(F)F)ccc3Cl)S2)cc1 (stereo not given) | / | 2 | / | / | / | /
CCOC(=O)/C(C#N)=C1/CCCCCN1C | -7% | 3 | 9 | 14%[38.3 µM] | -3% | -3%
CCCOc1ccc(-c2nn(-c3ccccc3)cc2/C=C2\SC(N)=NC2=O)cc1C | 10µM* | -7 | 7 | -6% | -7% | -2%
CC(=O)Nc1ccc(Nc2c([N+](=O)[O-])c(=O)n(-c3ccccc3)c3ccccc23)cc1 | / | / | / | 5% | 10µM* | /
C1CNCCNCCCNCCNC1 | -7% | / | -115* | -3% | 5% | -6%
Cc1cc(NC(=O)c2ccc(N3CCCC3)c([N+](=O)[O-])c2)no1 | / | / | / | 4% | 9% | /
Nc1ccc(C(=O)OCC(=O)N2CCc3ccccc3C2)cc1[N+](=O)[O-] | 13µM* | / | 39 | -6% | 5% | 7%
C[N+](C)(C)CCOP(=O)([O-])OP(=O)(O)OCC1OC(n2ccc(N)nc2=O)C(O)C1O (stereo not given) | -5% | / | / | 2% | 8% | -1%
COc1cccc(C(=O)Nc2c(C(=O)c3ccc(F)cc3)oc3ccccc23)c1 | / | 0 | / | / | / | /
N#Cc1c(-c2ccc(Br)cc2)nc2n(c1=O)CCCS2 | 28µM* | 2 | ? | 8.9µM* | 35µM* | -2%
Cc1ccc(C(NC(=O)NCCCN2CCOCC2)=C(Cl)Cl)cc1F | -14% | 9 | -3 | 76%[38.3 µM] | 0.4µM* | 3%
